Source: PubChem BioAssay (National Center for Advancing Translational Sciences (NCATS))
TbPYK inhibitor: blocks Trypanosoma brucei pyruvate kinase | Q57TT1 | 410,000 tested, 0.12% active | Potency, µM (highest dose often 76.8 µM), inactives show at the top dose activity, negative = inhibition, actives largely listed as inhibitors | TbPYK enzyme, Kinase-Glo Plus ATP luminescence, 45 min | AID 624173; note: nearly all actives have a fitted effect of over 50% in size
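Readout: single end-point luminescence (Kinase-Glo Plus, 10 min). Reaction conditions were TbPYK/substrate plus 130 uM ADP, 45 min at RT, pH 7.2 TEA buffer. No-enzyme wells served as controls, and data were normalized before concentration-response fitting.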
LmPK inhibitor: inhibitors of Leishmania mexicana pyruvate kinase; Q27686; Potency, µM (series often up to 57.5 µM), inactives show at the highest dose activity change, negative = inhibition, hits mostly inhibitors; purified LmPK, Kinase-Glo ATP luminescence, 1 h; 290,000 tested, 0.37% active
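ATP generated from ADP (0.1 mM) and PEP (0.5 mM) by 0.1 nM LmPK over 1 h at room temperature (pH 7.2 imidazole buffer) was detected by coupled luciferase luminescence. Values were normalized to uninhibited and no-enzyme wells.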
Sm TGR block: S. mansoni TGR enzyme inhibition; Potency, µM (titrated, usually from 114 µM), without a hit: at the top dose activity change, negative = inhibition, actives largely listed as inhibitors; 360,000 tested, 3% active; Q962Y6; purified TGR, DTNB reduction, TNB absorbance 405 nm; note: nearly all actives have a fitted effect of over 60% in size
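TGR 20 nM + NADPH 100 uM (dispensed conc.), cpd preinc 15 min RT; start with NADPH (500 uM addition) then DTNB (15 mM addition). Kinetic TNB absorbance, 405 nm filter. Four-parameter Hill fit across titration.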
FBPA Giardia inh: blocks Giardia fructose-bisphosphate aldolase activity | A8B2U2 | purified Giardia FBPA | Potency, µM (titrated, usually from 59.6 µM), for inactives: top-dose activity, negative = inhibition, usual class: inhibitors | 290,000 tested, 0.71% active; note: nearly all actives have a fitted effect of over 55% in size
Target sequence (A8B2U2 whole entry, looked up): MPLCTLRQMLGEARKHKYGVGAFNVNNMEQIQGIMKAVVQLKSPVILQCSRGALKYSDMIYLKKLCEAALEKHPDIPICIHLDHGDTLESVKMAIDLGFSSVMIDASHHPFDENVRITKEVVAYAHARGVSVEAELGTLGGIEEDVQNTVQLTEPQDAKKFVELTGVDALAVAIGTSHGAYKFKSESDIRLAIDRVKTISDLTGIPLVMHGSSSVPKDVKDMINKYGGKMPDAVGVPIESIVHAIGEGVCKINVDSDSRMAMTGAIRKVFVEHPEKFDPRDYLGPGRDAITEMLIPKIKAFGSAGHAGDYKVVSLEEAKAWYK
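40 nM FBPA preincubated 10 min at RT with compound (up to 57.5 uM final), then substrate plus GAPDH/TPI/NAD/arsenate coupling and diaphorase/resazurin added. Fluorescence read after 20 min at RT, 525/598 nm.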
RE007 growth inh: less growth of the S. pombe RE007 Vpr strain. S. pombe RE007 Vpr strain, BacTiter-Glo ATP luminescence, 24 h. Potency, µM (doses to about 92.2 µM), without a hit: at the highest dose activity change, negative = less growth, hits mostly inhibitors. 360,000 tested, 0.21% active; active = well fitted falling curve with a large enough effect; inconclusive = small, poorly fitted or top-dose-only effect; inactive = no such curve, though single readings can be large or run the other way; note: nearly all actives have a fitted effect of over 50% in size
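Fission yeast strain RE007, carrying one chromosomally integrated HIV-1 vpr copy, was seeded at OD 0.01 in PMG+AL medium with 23 nL pinned compound. After 24 h at 30 °C and 99% humidity, viability was read by BacTiter-Glo luminescence.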
* marks the source's active call; other numbers are inactive results; ? = inconclusive; · = no result given. The list is not random: actives were taken first. Their share in the collection is about 3.3%. Unless noted, calls come from the whole dose curve; as a rule, active = well fitted curve in the direction sought with a large enough effect; inconclusive = small, poorly fitted or top-dose-only effect, or another doubt; inactive = no such curve, though single readings can be large; an effect the other way counts as inactive or inconclusive. % is set by controls: 0 for no effect and ±100 for the full control effect; potency is the fitted concentration of half-maximal effect.

SMILES	TbPYK inhibitor	LmPK inhibitor	Sm TGR block	FBPA Giardia inh	RE007 growth inh
COc1cccc(CNc2cc(C)ccn2)c1O	-10.2%	-5.7%	22.4µM*	7.5%	-10.4%
Cc1cc(=O)[nH]c(NN=C2CCC(C(C)(C)C)CC2)n1 (stereo unspecified)	-6.5%	1.3%	3.0%	?	8.7%
COc1ccc(CCN2C(=O)CC(Sc3ncccc3C(=O)O)C2=O)cc1OC (stereo unspecified)	-5.9%	-2.9%	11.2µM*	1.7%	-9.0%
CC[C@@]1(C(=O)OC)N[C@H](CN(C)C(=O)C2CCCCC2)[C@@H]2C(=O)N(C)C(=O)[C@@H]21	-2.8%	·	·	·	2.6%
COC(=O)CSc1nc(NC(C)(C)C)nc(N(C)C)n1	0.5%	2.4%	6.0%	0.6%	-6.4%
O=C(CC1Oc2ccccc2NC1=O)NC1CCCC1 (stereo unspecified)	-4.2%	-3.3%	3.3%	-1.8%	-3.4%
Cc1ccc2oc(-c3cccc(N)c3)nc2c1	-12.0%	-22.0%	-1.6%	-9.0%	31.6µM*
COC(=O)[C@@]12C[C@@H](CC(=O)N3CCSCC3)C(=O)N(Cc3ccc4c(c3)OCO4)C1=CCC(C)(C)C2	·	·	·	·	0.0%
Cc1cc(C)cc(N2C(=O)C3C4C=CC(C4)C3C2=O)c1 (stereo unspecified)	-2.5%	3.9%	4.2%	5.1%	-0.9%
O=C1c2cccnc2C(Nc2ccccc2Br)N1Cc1ccco1 (stereo unspecified)	-2.5%	-2.8%	22.4µM*	-4.3%	4.9%
Cc1ccc(C)c(-n2c(-c3ccc4c(c3)OCO4)n[nH]c2=S)c1	5.01µM*	3.98µM*	23.8%	23.0%	-3.0%
CCc1nc2ccccc2c(C(=O)Oc2ccc(C(=O)OC)cc2)c1C	-9.0%	-1.4%	-17.2%	6.7%	27.7%
COCCCN1C(=O)C(=O)/C(=C(/O)c2ccc(OC(C)C)c(C)c2)C1c1ccncc1 (stereo unspecified)	3.5%	-1.5%	-4.3%	2.1%	0.4%
Cc1cnc(C(=O)Nc2ccccc2-n2cccc2)cn1	3.0%	3.6%	50.1µM*	-1.0%	-25.2%
O=C(NCc1cccs1)C1CCCN1C(=O)Nc1cccc(F)c1 (stereo unspecified)	0.4%	8.3%	4.3%	0.3%	13.9%
CNC(=S)Nc1cccc(C(=O)O)c1	-2.9%	0.2%	3.16µM*	-26.0%	2.4%
O=S(=O)(c1ccc(NC(=S)Nc2ccc(OC(F)F)cc2)cc1)N1CCOCC1	5.4%	-0.4%	44.7µM*	-15.8%	-0.1%
COc1ccc(NC(=O)c2ccc(=O)oc2)cc1	7.6%	-7.3%	44.7µM*	7.1%	3.6%
Cc1cc(Cl)nc(N)n1	0.4%	0.7%	17.9%	-6.8%	2.2%
CCOC(=O)C1CCN(C(c2ccccn2)c2c(C)[nH]c3ccccc23)CC1 (stereo unspecified)	0.0%	12.0%	0.282µM*	10.6%	-13.1%
COc1ccc2nc(-c3ccccc3)[nH]c2c1	-21.6%	15.8µM*	1.4%	?	?
Cc1ccc(/C=N/Nc2cc(C)nc(N3CCOCC3)n2)cc1	-3.1%	9.8%	3.1%	0.6%	-6.6%
Cc1ccc(Cl)c(NC(=O)CSc2cccc[n+]2[O-])c1Cl	6.1%	·	·	·	5.1%
CC(=O)Nc1ccc2nc(-c3ccccn3)[nH]c2c1	-4.4%	-24.9%	-0.8%	?	7.4%
S=c1[nH]nc(-c2ccc(Cl)cc2)n1Cc1ccccc1	?	12.6µM*	1.0%	13.0%	3.5%
SMILES	TbPYK inhibitor	LmPK inhibitor	Sm TGR block	FBPA Giardia inh	RE007 growth inh
Cc1ccc(/C=N/NC(=O)c2ccco2)cc1	-4.4%	?	-1.9%	-2.8%	-5.5%
O=[N+]([O-])c1ccc(S(=O)(=O)NNC(=S)NCCc2ccccc2)cc1	0.6%	-9.9%	1.78µM*	·	-0.7%
c1ccc(-c2nc3cc4ccccc4cc3[nH]2)nc1	-19.1%	15.8µM*	0.0%	-21.4%	?
COc1cc(/C=N/N2CCCCC2)cc(OC)c1O	?	-28.4%	14.1µM*	-26.1%	-9.8%
Cc1ccc(NC(=S)N2CCN(Cc3ccccc3)CC2)cc1	-17.5%	-0.6%	-10.0%	2.3%	-12.2%
O=C1CN(C(=O)CNCc2ccccc2Cl)c2ccccc2N1	2.4%	2.7%	?	?	3.7%
CC1(C)Cc2c(c(N3CCOCC3)nc3sc4c(NCC5CCCO5)nnnc4c23)CS1 (stereo unspecified)	0.1%	2.6%	-9.0%	20.4%	5.8%
COc1ccc(N2C(=O)CC(n3c(CCCCO)nc4ccccc43)C2=O)cc1 (stereo unspecified)	-7.7%	0.2%	8.91µM*	0.3%	?
CC12CN3CC(c4ccccc4)(CN(C1)C31CCCCC1)C2=O	-5.9%	1.3%	5.9%	2.8%	1.3%
O=C(On1c(-c2ccccc2)nc2ccccc2c1=O)c1ccco1	-0.9%	0.3%	6.31µM*	?	?
CN(C)c1ccc(/C=N/n2c(-c3cccnc3)n[nH]c2=S)cc1	2.82µM*	0.0%	·	6.2%	12.4%
O=C(NC(=S)Nc1ccccc1N1CCOCC1)c1ccco1	1.4%	4.1%	2.6%	-19.9%	-6.8%
N#CCCN(C(=O)CCl)c1cccc(Cl)c1	4.8%	-5.4%	7.08µM*	1.5%	0.6%
CN1CCN(C2=C(Cl)C(=O)C(c3cnc(N4CCCCC4)s3)=C(Cl)C2=O)CC1	1µM*	?	-13.0%	4.9%	?
CCCSc1nnc(NC(=O)Nc2ccc(F)cc2)s1	0.2%	-3.9%	89.1µM*	2.7%	1.2%
O=C(/C(=C(\O)c1ccccc1)c1nc2ccccc2[nH]1)c1ccccc1	-1.1%	0.9%	-0.5%	-3.0%	-26.5%
COC(=O)[C@@]12C[C@@H](CC(=O)NCCC(C)C)C(=O)N(Cc3ccccc3)C1=CCC(C)(C)C2	·	·	·	·	5.1%
Cc1cc(C)cc(-n2c3nc4ccccc4nc3c3c(=O)n(Cc4ccco4)cnc32)c1	-4.2%	-8.7%	15.8µM*	-16.2%	29.5%
Cc1c(C(=O)NCCc2ccc(Cl)cc2)sc2nc3n(c(=O)c12)CCC3	-1.1%	9.1%	-16.1%	·	-0.4%
CC(=O)[C@@H]1[C@@H]2C(=O)N(C3CCCCC3)C(=O)[C@@H]2C2c3ccccc3C=CN21 (stereo partly specified)	·	-1.1%	25.1µM*	·	·
Cc1nc(C)c(C(=O)C2=C(O)C(=O)N(CCN3CCOCC3)C2c2ccco2)s1 (stereo unspecified)	?	3.9%	28.2µM*	-13.2%	1.5%
O=c1c2cc(F)ccc2sn1-c1ccccc1	?	·	-29.5%	·	11.2µM*
Cc1ccc(CCNC(=O)Cn2cccc2)cc1	0.7%	-2.7%	50.1µM*	-2.0%	4.7%
CN(C)c1ncc(S(=O)(=O)c2ccc(Cl)cc2)c(-c2ccccc2)n1	-5.2%	-0.5%	12.8%	-3.1%	24.6%
Cc1ccc(S(=O)(=O)c2nc(-c3ccccc3F)oc2NCc2ccccc2)cc1	-6.9%	·	47.7%	·	·
O=C1c2oc3ccc(Cl)cc3c(=O)c2C(c2ccco2)N1CCN1CCOCC1 (stereo unspecified)	-1.1%	2.6%	35.5µM*	-21.1%	-8.0%
CCN(CC)c1ccc(-c2n[nH]c(=S)n2-c2ccccc2C)cc1	?	-4.1%	-1.6%	9.1%	-16.3%
